Measured values reported in PMC7862700, “An all-to-all approach to the identification of sequence-specific readers for epigenetic DNA modifications on cytosine”.

Experiments:
Assay in all cases: DAPPL (digital affinity profiling via proximity ligation, sequencing); 10 mM Tris-HCl pH 7.5, 50 mM NaCl, 1 mM DTT, 4% glycerol, room temperature, 30 min; GST-TFs on glutathione beads, 16-mer random dsDNA library, 0.1% formaldehyde crosslink after washing; high values mean tight binding
Details in all cases: protein: recombinant; tags: N-terminal GST; dsDNA, one strand shown
[1] = biological target: T1, ELK1 (Homo sapiens, UniProt P19419 1-428)
T1 sequence: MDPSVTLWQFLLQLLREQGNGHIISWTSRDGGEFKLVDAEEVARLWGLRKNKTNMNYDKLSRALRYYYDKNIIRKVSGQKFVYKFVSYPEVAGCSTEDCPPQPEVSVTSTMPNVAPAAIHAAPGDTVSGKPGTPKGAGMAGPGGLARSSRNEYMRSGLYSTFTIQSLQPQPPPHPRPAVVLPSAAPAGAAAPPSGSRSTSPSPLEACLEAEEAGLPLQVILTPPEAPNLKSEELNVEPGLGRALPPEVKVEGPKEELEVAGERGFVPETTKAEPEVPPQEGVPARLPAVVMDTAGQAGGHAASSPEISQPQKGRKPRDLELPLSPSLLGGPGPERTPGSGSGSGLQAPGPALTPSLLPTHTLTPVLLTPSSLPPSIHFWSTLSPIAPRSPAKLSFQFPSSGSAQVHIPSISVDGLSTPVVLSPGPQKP
Method in brief: (§1)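 Sequencing on an Illumina NextSeq500 followed washing, crosslinking with 0.1% formaldehyde, proximity ligation (BsaI/T4 ligase, 1 h, 37 °C) and PCR amplification of pools that had been incubated for 30 min at room temperature with 200 nmole of a random double-stranded 16-mer DNA library in Tris/NaCl/DTT/glycerol buffer. Each pool held DNA-barcoded human transcription factors, expressed in yeast as GST fusions and captured on glutathione beads, plus a tag-only sample. Binding signal is a hexamer's read frequency for a factor divided by its frequency in the tag-only sample.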

[2] = biological target: T2, GABPA (Homo sapiens, UniProt Q06546 1-454)
T2 sequence: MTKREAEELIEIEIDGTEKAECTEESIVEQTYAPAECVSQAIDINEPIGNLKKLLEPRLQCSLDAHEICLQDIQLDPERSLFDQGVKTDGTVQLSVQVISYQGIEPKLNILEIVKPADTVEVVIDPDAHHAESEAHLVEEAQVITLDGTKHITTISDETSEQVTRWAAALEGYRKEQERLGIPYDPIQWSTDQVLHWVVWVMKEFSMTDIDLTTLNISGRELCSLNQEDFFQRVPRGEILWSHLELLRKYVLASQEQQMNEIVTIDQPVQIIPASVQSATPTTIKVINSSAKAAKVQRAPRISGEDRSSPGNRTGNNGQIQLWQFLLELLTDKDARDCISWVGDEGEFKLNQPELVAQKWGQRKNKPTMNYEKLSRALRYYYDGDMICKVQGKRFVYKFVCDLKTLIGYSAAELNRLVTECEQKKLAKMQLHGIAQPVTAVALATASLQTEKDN
Method in brief: as §1

[3] = biological target: ELF1 (Homo sapiens, UniProt P32519 1-619)
ELF1, sequence (P32519 whole entry): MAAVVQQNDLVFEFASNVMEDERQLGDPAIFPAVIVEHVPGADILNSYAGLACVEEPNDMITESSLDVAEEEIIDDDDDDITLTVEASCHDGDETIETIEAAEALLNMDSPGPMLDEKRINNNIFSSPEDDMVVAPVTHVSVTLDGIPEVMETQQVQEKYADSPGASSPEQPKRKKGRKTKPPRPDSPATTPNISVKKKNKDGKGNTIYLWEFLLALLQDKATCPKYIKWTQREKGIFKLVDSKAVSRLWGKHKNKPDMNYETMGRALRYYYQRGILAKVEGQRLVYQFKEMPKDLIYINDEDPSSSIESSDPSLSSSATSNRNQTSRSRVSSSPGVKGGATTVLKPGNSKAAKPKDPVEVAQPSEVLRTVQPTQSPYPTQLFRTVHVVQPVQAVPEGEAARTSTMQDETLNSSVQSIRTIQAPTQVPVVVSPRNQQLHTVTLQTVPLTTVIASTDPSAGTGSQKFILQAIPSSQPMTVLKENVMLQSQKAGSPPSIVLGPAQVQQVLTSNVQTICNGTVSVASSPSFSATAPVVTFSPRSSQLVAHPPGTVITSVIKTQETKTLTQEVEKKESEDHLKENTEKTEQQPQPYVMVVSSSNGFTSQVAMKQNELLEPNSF
Method in brief: as §1

[4] = biological target: T3, EHF (Homo sapiens, UniProt Q9NZC4 1-300)
T3 sequence: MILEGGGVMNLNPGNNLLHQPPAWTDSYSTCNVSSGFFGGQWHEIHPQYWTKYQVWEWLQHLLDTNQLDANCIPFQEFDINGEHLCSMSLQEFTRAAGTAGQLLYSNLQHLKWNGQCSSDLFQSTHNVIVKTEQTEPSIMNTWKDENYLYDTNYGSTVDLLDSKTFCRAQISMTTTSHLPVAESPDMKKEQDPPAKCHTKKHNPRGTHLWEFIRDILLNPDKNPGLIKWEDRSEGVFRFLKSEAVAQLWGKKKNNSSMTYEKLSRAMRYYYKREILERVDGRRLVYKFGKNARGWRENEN
Method in brief: as §1

[5] = biological target: SPIB (Homo sapiens, UniProt Q01892 1-262)
SPIB, sequence (Q01892 whole entry): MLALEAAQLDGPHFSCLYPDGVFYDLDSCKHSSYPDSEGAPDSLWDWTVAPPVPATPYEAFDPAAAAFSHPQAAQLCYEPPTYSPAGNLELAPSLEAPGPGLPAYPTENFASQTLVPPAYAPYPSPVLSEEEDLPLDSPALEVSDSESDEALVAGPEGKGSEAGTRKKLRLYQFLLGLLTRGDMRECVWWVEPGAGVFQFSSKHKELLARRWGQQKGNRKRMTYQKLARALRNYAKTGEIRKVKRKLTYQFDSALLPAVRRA
Method in brief: as §1

[6] = biological target: ETV5 (Homo sapiens, UniProt P41161 1-510)
ETV5, sequence (P41161 whole entry): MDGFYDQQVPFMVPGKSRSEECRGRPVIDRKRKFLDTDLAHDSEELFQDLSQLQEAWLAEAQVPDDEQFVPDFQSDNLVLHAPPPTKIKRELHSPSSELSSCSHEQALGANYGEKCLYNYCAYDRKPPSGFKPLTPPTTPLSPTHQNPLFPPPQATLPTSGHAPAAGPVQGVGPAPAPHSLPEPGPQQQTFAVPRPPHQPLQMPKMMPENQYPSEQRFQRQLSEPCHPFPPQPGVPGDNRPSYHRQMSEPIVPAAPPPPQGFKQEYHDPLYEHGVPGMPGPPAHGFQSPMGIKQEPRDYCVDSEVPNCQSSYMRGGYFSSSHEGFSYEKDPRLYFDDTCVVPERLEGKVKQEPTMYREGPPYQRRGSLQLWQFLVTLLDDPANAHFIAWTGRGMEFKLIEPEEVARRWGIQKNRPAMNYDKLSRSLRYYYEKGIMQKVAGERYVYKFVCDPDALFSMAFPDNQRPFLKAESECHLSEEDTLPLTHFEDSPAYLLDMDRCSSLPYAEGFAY
Method in brief: as §1

[7] = biological target: ELF4 (Homo sapiens, UniProt Q99607 1-663)
ELF4, sequence (Q99607 whole entry): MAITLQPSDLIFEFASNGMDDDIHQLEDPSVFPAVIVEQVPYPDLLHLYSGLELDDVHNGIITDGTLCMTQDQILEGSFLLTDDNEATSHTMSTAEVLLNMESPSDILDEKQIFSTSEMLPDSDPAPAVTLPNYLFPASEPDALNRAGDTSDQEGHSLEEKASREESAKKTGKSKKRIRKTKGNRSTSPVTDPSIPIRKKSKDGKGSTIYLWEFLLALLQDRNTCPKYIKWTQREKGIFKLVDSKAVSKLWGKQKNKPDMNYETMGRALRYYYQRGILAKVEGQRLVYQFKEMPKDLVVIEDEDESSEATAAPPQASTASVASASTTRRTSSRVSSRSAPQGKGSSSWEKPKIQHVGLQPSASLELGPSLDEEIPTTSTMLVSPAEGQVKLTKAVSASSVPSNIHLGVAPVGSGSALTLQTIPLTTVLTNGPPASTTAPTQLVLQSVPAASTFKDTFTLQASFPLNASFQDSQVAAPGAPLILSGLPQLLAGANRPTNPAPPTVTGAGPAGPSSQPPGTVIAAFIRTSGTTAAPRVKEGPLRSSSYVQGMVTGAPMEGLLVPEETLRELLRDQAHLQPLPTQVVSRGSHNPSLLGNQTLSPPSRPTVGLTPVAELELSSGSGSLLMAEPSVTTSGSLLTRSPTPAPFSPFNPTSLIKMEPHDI
Method in brief: as §1

[8] = biological target: T4, ELK4 (Homo sapiens, UniProt P28324-2 1-405)
T4 sequence: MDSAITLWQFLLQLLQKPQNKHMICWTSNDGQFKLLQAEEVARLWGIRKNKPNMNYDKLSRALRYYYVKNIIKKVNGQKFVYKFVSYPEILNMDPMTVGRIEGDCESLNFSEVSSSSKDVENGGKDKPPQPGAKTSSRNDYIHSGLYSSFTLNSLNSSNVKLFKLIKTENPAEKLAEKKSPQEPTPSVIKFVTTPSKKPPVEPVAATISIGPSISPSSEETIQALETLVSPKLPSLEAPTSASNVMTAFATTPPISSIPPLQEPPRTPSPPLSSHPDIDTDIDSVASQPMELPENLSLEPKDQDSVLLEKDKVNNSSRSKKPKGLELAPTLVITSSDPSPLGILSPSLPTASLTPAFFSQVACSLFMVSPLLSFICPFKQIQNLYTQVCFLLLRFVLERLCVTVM
Method in brief: as §1

[9] = biological target: T5, ELF3 (Homo sapiens, UniProt P78545 1-371)
T5 sequence: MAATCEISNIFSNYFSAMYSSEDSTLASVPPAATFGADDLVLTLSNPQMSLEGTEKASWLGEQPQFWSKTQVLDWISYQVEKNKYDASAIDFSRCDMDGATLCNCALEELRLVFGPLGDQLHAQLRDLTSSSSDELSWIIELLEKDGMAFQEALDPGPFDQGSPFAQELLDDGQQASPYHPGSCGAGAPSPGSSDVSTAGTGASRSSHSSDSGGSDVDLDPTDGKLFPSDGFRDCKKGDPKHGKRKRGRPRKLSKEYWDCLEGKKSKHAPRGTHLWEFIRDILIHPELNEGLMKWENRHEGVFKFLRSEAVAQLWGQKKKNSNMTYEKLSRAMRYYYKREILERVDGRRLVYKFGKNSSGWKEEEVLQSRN
Method in brief: as §1

[10] = biological target: ETV1 (Homo sapiens, UniProt P50549 1-477)
ETV1, sequence (P50549 whole entry): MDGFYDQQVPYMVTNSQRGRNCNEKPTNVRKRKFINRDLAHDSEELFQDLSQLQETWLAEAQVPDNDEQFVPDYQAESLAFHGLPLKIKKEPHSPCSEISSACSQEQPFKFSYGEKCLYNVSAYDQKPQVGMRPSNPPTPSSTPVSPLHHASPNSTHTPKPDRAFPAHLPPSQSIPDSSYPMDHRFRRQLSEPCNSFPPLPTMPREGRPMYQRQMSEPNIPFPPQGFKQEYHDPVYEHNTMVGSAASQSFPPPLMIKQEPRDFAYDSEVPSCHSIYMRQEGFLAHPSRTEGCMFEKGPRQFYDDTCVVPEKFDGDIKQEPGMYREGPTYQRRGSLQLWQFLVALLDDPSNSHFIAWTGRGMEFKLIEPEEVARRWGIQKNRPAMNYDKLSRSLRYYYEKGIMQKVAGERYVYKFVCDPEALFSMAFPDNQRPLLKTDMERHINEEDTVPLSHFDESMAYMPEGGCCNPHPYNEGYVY
Method in brief: as §1

[11] = biological target: T6, ERF (Homo sapiens, UniProt P50548 1-548)
T6 sequence: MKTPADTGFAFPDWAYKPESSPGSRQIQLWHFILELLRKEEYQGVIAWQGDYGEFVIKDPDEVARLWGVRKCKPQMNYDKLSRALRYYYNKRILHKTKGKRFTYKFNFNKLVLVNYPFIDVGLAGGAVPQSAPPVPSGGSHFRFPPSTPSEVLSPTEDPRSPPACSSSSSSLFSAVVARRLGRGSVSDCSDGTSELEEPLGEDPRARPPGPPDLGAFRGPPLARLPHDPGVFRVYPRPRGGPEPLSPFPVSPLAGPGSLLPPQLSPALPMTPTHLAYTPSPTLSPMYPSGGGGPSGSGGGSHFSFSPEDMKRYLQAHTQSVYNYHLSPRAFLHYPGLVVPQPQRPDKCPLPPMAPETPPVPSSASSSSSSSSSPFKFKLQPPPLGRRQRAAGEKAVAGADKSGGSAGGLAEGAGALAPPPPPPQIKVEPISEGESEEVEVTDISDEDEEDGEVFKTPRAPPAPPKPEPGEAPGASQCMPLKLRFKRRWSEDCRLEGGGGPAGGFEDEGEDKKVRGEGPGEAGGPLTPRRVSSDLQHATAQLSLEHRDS
Method in brief: as §1

[12] = biological target: T7, ETV3L (Homo sapiens, UniProt Q6ZN32 1-361)
T7 sequence: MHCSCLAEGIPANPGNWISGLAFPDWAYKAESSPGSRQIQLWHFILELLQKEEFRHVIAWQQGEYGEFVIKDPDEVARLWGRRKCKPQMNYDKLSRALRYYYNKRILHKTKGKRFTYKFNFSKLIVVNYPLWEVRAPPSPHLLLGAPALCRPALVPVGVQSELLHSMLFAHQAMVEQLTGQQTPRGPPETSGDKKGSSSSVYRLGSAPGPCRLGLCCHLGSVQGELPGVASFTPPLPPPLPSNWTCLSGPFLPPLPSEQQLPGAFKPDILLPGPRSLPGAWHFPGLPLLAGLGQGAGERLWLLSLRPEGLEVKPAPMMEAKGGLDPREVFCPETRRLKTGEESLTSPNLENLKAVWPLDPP
Method in brief: as §1

[13] = biological target: T8, ETS2 (Homo sapiens, UniProt P15036 1-469)
T8 sequence: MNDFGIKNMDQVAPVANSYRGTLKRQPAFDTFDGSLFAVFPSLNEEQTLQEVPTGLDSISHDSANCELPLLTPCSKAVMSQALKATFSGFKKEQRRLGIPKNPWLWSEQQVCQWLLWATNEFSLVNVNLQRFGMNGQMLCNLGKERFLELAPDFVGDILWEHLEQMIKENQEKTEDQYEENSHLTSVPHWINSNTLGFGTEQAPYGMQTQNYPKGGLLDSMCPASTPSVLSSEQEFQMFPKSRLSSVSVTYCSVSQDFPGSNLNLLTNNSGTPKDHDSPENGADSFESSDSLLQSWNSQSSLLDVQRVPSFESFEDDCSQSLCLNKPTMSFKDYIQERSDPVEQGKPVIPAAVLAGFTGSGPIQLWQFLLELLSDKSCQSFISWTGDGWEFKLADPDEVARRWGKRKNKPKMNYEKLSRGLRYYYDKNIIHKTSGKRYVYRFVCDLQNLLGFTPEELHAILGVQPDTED
Method in brief: as §1

[14] = biological target: T9, SPDEF (Homo sapiens, UniProt O95238 1-335)
T9 sequence: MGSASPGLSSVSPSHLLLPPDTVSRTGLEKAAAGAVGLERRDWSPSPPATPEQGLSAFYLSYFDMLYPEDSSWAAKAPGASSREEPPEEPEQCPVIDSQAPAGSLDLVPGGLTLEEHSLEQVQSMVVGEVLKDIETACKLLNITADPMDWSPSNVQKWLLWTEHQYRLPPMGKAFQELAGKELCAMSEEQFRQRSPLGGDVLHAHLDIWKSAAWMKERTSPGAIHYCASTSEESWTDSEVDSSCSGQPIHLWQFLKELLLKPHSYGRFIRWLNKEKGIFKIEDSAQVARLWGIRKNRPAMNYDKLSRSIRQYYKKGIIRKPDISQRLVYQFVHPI
Method in brief: as §1

[15] = biological target: T10, ETV3 (Homo sapiens, UniProt P41162-2 1-143)
T10 sequence: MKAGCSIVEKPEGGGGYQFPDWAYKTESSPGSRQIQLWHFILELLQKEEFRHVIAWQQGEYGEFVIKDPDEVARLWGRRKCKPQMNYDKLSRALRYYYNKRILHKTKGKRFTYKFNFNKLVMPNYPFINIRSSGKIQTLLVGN
Method in brief: as §1

[16] = biological target: T11, FEV (Homo sapiens, UniProt Q99581 1-238)
T11 sequence: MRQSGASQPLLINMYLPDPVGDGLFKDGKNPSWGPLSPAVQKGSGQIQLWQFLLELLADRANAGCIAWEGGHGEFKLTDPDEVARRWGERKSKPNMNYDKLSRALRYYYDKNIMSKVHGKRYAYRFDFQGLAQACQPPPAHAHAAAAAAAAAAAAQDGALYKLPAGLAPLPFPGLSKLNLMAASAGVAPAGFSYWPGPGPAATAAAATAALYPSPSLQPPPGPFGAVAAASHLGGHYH
Method in brief: as §1

[17] = biological target: T12, ETV2 (Homo sapiens, UniProt O00321 1-342)
T12 sequence: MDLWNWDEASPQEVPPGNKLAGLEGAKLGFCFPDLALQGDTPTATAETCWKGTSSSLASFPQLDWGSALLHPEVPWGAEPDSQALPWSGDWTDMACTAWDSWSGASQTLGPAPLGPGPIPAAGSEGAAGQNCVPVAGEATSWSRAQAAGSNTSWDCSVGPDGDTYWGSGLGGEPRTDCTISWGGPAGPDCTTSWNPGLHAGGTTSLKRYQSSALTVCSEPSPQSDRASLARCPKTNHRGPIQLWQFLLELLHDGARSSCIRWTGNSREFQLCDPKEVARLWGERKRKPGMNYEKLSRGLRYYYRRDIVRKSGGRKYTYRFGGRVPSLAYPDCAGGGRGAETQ
Method in brief: as §1

[18] = biological target: T13, ETV7 (Homo sapiens, UniProt Q9Y603 1-341)
T13 sequence: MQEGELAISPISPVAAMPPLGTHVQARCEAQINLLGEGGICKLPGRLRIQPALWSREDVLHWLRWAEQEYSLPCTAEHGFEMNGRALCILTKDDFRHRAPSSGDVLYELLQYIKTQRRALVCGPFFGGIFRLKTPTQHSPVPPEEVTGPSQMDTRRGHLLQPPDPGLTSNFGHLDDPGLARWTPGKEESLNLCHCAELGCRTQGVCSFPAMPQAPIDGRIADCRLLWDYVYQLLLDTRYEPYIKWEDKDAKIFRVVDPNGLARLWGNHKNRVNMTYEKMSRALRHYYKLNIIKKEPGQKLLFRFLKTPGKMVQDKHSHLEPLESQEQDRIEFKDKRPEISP
Method in brief: as §1

Row | Sequence | binding signal [1] | binding signal [2] | binding signal [3] | binding signal [4] | binding signal [5] | binding signal [6] | binding signal [7] | binding signal [8] | binding signal [9] | binding signal [10] | binding signal [11] | binding signal [12] | binding signal [13] | binding signal [14] | binding signal [15] | binding signal [16] | binding signal [17] | binding signal [18]
1 | TGCAAG | 1.11 fold enrichment (6-mer frequency, TF over GST control) | 1.07 fold enrichment (6-mer frequency, TF over GST control) | 1.01 fold enrichment (6-mer frequency, TF over GST control) | 1.02 fold enrichment (6-mer frequency, TF over GST control) | 1.04 fold enrichment (6-mer frequency, TF over GST control) | 1.07 fold enrichment (6-mer frequency, TF over GST control) | 1.05 fold enrichment (6-mer frequency, TF over GST control) | 1.07 fold enrichment (6-mer frequency, TF over GST control) | 1.15 fold enrichment (6-mer frequency, TF over GST control) | 1.03 fold enrichment (6-mer frequency, TF over GST control) | 1.01 fold enrichment (6-mer frequency, TF over GST control) | 1.11 fold enrichment (6-mer frequency, TF over GST control) | 1.12 fold enrichment (6-mer frequency, TF over GST control) | 1.11 fold enrichment (6-mer frequency, TF over GST control) | 1.07 fold enrichment (6-mer frequency, TF over GST control) |  |  | 
2 | GCTAAC | 1.1 fold enrichment (6-mer frequency, TF over GST control) |  | 1.04 fold enrichment (6-mer frequency, TF over GST control) | 1.03 fold enrichment (6-mer frequency, TF over GST control) |  | 1.06 fold enrichment (6-mer frequency, TF over GST control) |  | 1.05 fold enrichment (6-mer frequency, TF over GST control) |  |  | 1.03 fold enrichment (6-mer frequency, TF over GST control) |  |  |  | 1 fold enrichment (6-mer frequency, TF over GST control) | 1.03 fold enrichment (6-mer frequency, TF over GST control) | 1.07 fold enrichment (6-mer frequency, TF over GST control) | 1.09 fold enrichment (6-mer frequency, TF over GST control)
